Results published in PubChem BioAssay (NCATS).
Results filed as inconclusive are left out. The source made the active and inactive calls. Calls follow the shape of the dose curve; as a rule, active = well fitted curve in the direction sought with a large enough effect; inconclusive = small, poorly fitted or top-dose-only effect, or another doubt; inactive = no such curve, though single readings can be large; an effect the other way counts as inactive or inconclusive.

Key:
[1] = qHTS of pediatric cancer cell lines to identify multiple opportunities for drug repurposing: Confirmatory screen for MG 63 (6-TG R) cells (AID 1347119); also: nearly all actives have a fitted effect of over 55% in size; also: potency is read from the fitted curve at half-maximal effect
Method in brief: (§1)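 Cells (500-1,000/well) rested 5 h, then received compounds for 48 h; metabolically active cells were measured by CellTiter-Glo luminescence. Final concentrations spanned up to 46 µM (MIPE, 11-point) or 0.59 nM-46 µM (NPC, 8-point) in primary screens, 11-point in follow-ups.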

[2] = qHTS of pediatric cancer cell lines to identify multiple opportunities for drug repurposing: Confirmatory screen for control Hh wild type fibroblast cells (AID 1347121); also: nearly all actives have a fitted effect of over 70% in size
Method in brief: as §1

[3] = qHTS of pediatric cancer cell lines to identify multiple opportunities for drug repurposing: Confirmatory screen for U-2 OS cells (AID 1347122); also: nearly all actives have a fitted effect of over 65% in size; also: potency is read from the fitted curve at half-maximal effect
Method in brief: as §1

[4] = qHTS of pediatric cancer cell lines to identify multiple opportunities for drug repurposing: Confirmatory screen for RD cells (AID 1347124);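 also: cells exposed to compound for 48 h before viability readout; nearly all actives have a fitted effect of over 65% in size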; also: potency is read from the fitted curve at half-maximal effect
Method in brief: as §1

[5] = qHTS of pediatric cancer cell lines to identify multiple opportunities for drug repurposing: Confirmatory screen for Rh18 cells (AID 1347125); also: nearly all actives have a fitted effect of over 55% in size; also: potency is read from the fitted curve at half-maximal effect
Method in brief: as §1

[6] = qHTS of pediatric cancer cell lines to identify multiple opportunities for drug repurposing: Confirmatory screen for Rh30 cells (AID 1347126); also: nearly all actives have a fitted effect of over 55% in size; also: potency is read from the fitted curve at half-maximal effect
Method in brief: as §1

[7] = qHTS of pediatric cancer cell lines to identify multiple opportunities for drug repurposing: Confirmatory screen for Saos-2 cells (AID 1347127); also: nearly all actives have a fitted effect of over 60% in size; also: potency is read from the fitted curve at half-maximal effect
Method in brief: as §1

[8] = qHTS of pediatric cancer cell lines to identify multiple opportunities for drug repurposing: Confirmatory screen for OHS-50 cells (AID 1347128);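 also: compound exposure lasted 48 h at 37 degrees C; nearly all actives have a fitted effect of over 55% in size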; also: potency is read from the fitted curve at half-maximal effect
Method in brief: as §1

[9] = qHTS of pediatric cancer cell lines to identify multiple opportunities for drug repurposing: Confirmatory screen for SK-N-SH cells (AID 1347129);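 also: cells exposed to compound for 48 h before viability read; nearly all actives have a fitted effect of over 60% in size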; also: potency is read from the fitted curve at half-maximal effect
Method in brief: as §1

[10] = system: Zika virus NS2B-NS3 protease; experiment: Primary screen GU AMC qHTS for Zika virus inhibitors (AID 1347154); also: nearly all actives have a fitted effect of over 70% in size; also: potency is read from the fitted curve at half-maximal effect
Method in brief: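 Fluorogenic AMC-substrate cleavage by noncovalent NS2B-NS3 protease complex (25 nM, pH 8.0 Tris buffer with Tween 20) followed for 15 minutes at room temperature (~20% conversion). Percent inhibition from ex340/em450 signal change, fitted by 4-parameter Hill equation.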

[11] = system: Zika virus NS2B-NS3 protease (unlinked complex); experiment: Primary screen GU Rhodamine qHTS for Zika virus inhibitors: Unlinked NS2B-NS3 protease assay (AID 1347159); also: nearly all actives have a fitted effect of over 60% in size
Method in brief: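 Compounds, tested up to 114 microM, were incubated for 15 minutes with 25 nM unlinked NS2B-NS3 protease at pH 8.0. Cleavage of 1.5 microM Rhodamine110 substrate was then followed by fluorescence for 15 minutes.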

[12] = system: Zika virus NS2B-NS3 protease (linked construct); experiment: Primary screen NINDS Rhodamine qHTS for Zika virus inhibitors (AID 1347160); also: nearly all actives have a fitted effect of over 55% in size
Method in brief: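 Percent inhibition, normalized to uninhibited and enzyme-free controls, is fitted to a 4-parameter Hill equation. Fluorescence change comes from a 15-min cleavage of 1.5 microM bis-peptide Rhodamine110 substrate by 25 nM linked NS2B-NS3 at room temperature.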

[13] = qHTS of pediatric cancer cell lines to identify multiple opportunities for drug repurposing: Confirmatory screen for Rh41 cells (AID 1347123);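 also: 48 h compound exposure; nearly all actives have a fitted effect of over 60% in size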; also: potency is read from the fitted curve at half-maximal effect
Method in brief: as §1

Furin (Homo sapiens) = Furin (Homo sapiens) (UniProt P09958); experiment: Furin counterscreen qHTS for Zika virus inhibitors (AID 1347149);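 also: purified recombinant full-length human furin enzyme at 5 nM; fluorescence gain from furin cutting a BOC-RVRR-AMC peptide substrate over 15 min; top concentration of the series differs between compounds; nearly all actives have a fitted effect of over 70% in size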
Method in brief: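 Fluorogenic cleavage of BOC-RVRR-AMC (2 microM final, Km ~15 µM) was monitored (ex 340, em 450 nm) at 37C after 15 min RT preincubation of 5 nM furin with compounds in HEPES pH 7.0 buffer with CaCl2 and Triton X-100. Percent inhibition was fitted to a 4-parameter Hill curve.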

[14] = system: Zika virus NS2B-NS3 protease (linked construct); experiment: Confirmatory screen NINDS AMC qHTS for Zika virus inhibitors (AID 1347152); also: top concentration of the series differs between compounds; nearly all actives have a fitted effect of over 70% in size
Method in brief: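 IC50s from 4-parameter Hill fits of percent inhibition, based on AMC fluorescence gain (340/450 nm) over 15 min with 10 microM Bz-Nle-KRR-AMC. Enzyme: 1 nM linked NS2B-NS3 in Tris-HCl pH 8.0; 15-min compound preincubation.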

[15] = system: Zika virus NS2B-NS3 protease (unlinked complex); experiment: Confirmatory screen GU AMC qHTS for Zika virus inhibitors (AID 1347153); also: nearly all actives have a fitted effect of over 70% in size
Method in brief: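 Unlinked enzyme 25 nM, Tris pH 8.0/0.01% Tween 20; cpd 15 min RT, dark; + AMC substrate 10 µM (Km 18.3 µM); 340/450 nm read at t0 and 15 min; % inhibition → 4-param fit.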

Measured: Potency

Sequence of Furin (Homo sapiens) (P09958 whole entry, looked up): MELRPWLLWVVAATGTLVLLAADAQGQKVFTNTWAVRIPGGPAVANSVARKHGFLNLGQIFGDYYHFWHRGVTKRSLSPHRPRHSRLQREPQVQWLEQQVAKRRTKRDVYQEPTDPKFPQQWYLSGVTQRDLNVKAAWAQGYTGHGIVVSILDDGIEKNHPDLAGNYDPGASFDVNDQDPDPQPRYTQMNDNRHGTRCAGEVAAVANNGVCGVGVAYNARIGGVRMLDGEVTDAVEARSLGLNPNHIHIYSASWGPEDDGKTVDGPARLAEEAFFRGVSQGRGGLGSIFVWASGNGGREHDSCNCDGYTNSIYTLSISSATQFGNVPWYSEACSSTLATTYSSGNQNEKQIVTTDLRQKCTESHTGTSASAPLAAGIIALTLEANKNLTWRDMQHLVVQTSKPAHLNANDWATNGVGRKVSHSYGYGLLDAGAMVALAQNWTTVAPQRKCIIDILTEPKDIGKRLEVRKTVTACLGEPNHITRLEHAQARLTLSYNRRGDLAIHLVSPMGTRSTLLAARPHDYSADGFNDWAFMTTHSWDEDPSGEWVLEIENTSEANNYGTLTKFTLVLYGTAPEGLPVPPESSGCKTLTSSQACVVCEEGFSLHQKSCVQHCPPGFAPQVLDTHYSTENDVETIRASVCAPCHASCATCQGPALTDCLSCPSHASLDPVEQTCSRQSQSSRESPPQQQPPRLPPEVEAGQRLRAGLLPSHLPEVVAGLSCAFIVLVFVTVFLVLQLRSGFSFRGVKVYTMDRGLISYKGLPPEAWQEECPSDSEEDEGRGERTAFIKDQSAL

Cc1cnc(-c2cc(N3CCN(C(=O)CCS(C)(=O)=O)CC3)ncc2Cl)c(C)c1
not listed: [13] | Furin (Homo sapiens) | [14] | [15]
inactive: all other assays above

COC1CCC(C(=O)c2ccc3nc4c(cc3c2)CCCO4)CC1 (centres undefined)
inactive: [2] | [4] | [5] | [7] | [8] | [9] | [10]

Cc1ccccc1-n1c(Cn2nc(-c3cccc(O)c3)c3c(N)ncnc32)nc2cccc(C)c2c1=O
active: [6] 13.1 µM
inactive: [2] | [5] | [7] | [8] | [9] | [10] | [11] | [12]

CC(C)C[C@@H](C(=O)N[C@H](C(=O)OC1CCCC1)c1ccccc1)[C@H](O)C(=O)NO
inactive: [2] | [5] | [10]
active: [1] 20.8 µM | [13] 11.7 µM | [7] 5.85 µM

CNC(=O)[C@H](CC1=CN=C2C=CCC=C12)NC(=O)[C@@H](CC(=O)NO)CC(C)C
inactive: [9] | [10]
active: [1] 1.47 µM | [3] 4.14 µM | [13] 2.93 µM | [5] 1.47 µM | [6] 1.47 µM

CC1=C[C@@H]2[C@@H]([C@@H](O)C[C@@]3(C)[C@H]2C[C@@H](C)[C@]3(O)C(=O)CO)[C@@]2(C)Cc3cnn(-c4ccccc4)c3C=C12
active: [13] 23.3 µM
inactive: [2] | [3] | [5] | [6] | [7] | [10]

CN(C(Cc1ccc(OS(=O)(=O)c2cccc3cnccc23)cc1)C(=O)N1CCN(c2ccccc2)CC1)S(=O)(=O)c1cccc2cnccc12 (centres undefined)
active: [13] 5.22 µM | [8] 5.22 µM
inactive: [2] | [9] | [10]

CCCC1OC2C[C@@H]3[C@H]4CCC5=CC(=O)C=C[C@]5(C)[C@H]4C(O)C[C@]3(C)[C@]2(C(=O)CO)O1 (some centres undefined)
inactive: [1] | [2] | [8] | [9] | [10]

C[C@@]1(c2cc(-c3cncnc3)c(F)cc2F)CCSC(N)=N1
inactive: [2] | [5] | [6] | [10] | [11] | [12]
active: [1] 9.27 µM | [13] 7.37 µM

O=C1Nc2ccc(I)cc2C1=Cc1cc(Br)c(O)c(Br)c1
active: [6] 1.17 µM | [10] 12.1 µM
not listed: [2] | [3] | [8] | [11] | [12]
inactive: all other assays above

COc1cc(CNC(=O)CCCCC=CC(C)C)ccc1O
inactive: [1] | [2] | [4] | [5] | [6] | [7] | [8] | [10]

COc1cc2c(cc1Cc1cccc(Cl)c1F)c(=O)c(C(=O)O)cn2[C@H](CO)C(C)C
inactive: [2] | [3] | [4] | [5]
active: [13] 16.5 µM

COc1cc2c(cc1OC)[C@@H]1Cc3ccc(OC)c(OC)c3CN1CC2
inactive: [2] | [3] | [9] | [10]

O=C(CC12CC3CC(CC(C3)C1)C2)Nc1cccc2nc(NCCNCCO)ccc12
active: [13] 13.1 µM
inactive: [1] | [2] | [5] | [9] | [10] | [11] | [12]

CN(C)CCN(C)C(=O)c1ccc(NC(=O)Nc2ccc(-c3nc(N4CCOCC4)c4ccn(CC(F)(F)F)c4n3)cc2)cc1
active: [1] 0.329 µM | [3] 3.69 µM | [13] 0.208 µM | [4] 0.928 µM | [5] 3.29 µM | [6] 0.369 µM | [9] 4.69 µM
inactive: [10]

COC(=O)Nc1ccc(-c2nc(N3CCOCC3)c3cnn(C4CCN(C(=O)OC)CC4)c3n2)cc1
active: [1] 1.31 µM | [13] 2.61 µM | [8] 16.5 µM | [9] 4.18 µM
inactive: [10]

COc1ccc2c(c1)c(C1=C(c3c[nH]c4ccccc34)C(=O)NC1=O)cn2CCCN(C)C
inactive: [1] | [2] | [5] | [7] | [10]
active: [13] 20.8 µM | [6] 2.33 µM | [8] 23.3 µM | [9] 16.6 µM

CO[C@H]1/C=C\O[C@@]2(C)Oc3c(C)c(O)c4c(O)c(c5c(nc6cc(C)ccn65)c4c3C2=O)NC(=O)C(C)=CC=C[C@H](C)[C@H](O)[C@@H](C)[C@@H](O)[C@@H](C)[C@H](OC(C)=O)[C@H]1C
inactive: [1] | [2] | [3] | [4] | [5] | [6] | [7] | [9] | [10]

CC(C)C[C@H](NC(=O)c1cc2ccccc2s1)C(=O)N1CCN(C(=O)[C@H](CO)NS(=O)(=O)c2ccc(Cl)cc2Cl)CC1
active: [3] 0.0293 µM | [13] 18.5 µM
inactive: [2] | [5] | [10]

CC(=O)N1CCN(c2ccc(OCc3nn(C)c(C)c3-c3cccc4c(CCCOc5cc(C)c(Cl)c(C)c5)c(C(=O)O)n(Cc5cccnc5)c34)cc2)CC1
inactive: [2] | [3] | [4] | [5] | [6] | [9]
